Assay results as given in PubChem BioAssay (NCI).
Compounds without any hit were thinned out: in the full panel of roughly 79,000, 15% have a hit. A number with no mark means an inactive call. The source made the active and inactive calls. Cut-off read from the data, not from the text of the source: active = growth inhibition above about 70%; inactive = the rest.

Experiments:
[1] = NCI Yeast Anticancer Drug Screen. Data for the rad52 strain (AID 147);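 note: 0% = growth of vehicle-treated control cultures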; details: S. cerevisiae rad52 mutant growth inhibition, stronger effect = higher value
Procedure, shortened: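 Screen used a yeast mutant impaired in DNA repair. After compound exposure, growth was measured. Values reflect inhibition compared with vehicle-treated cells.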

[2] = NCI Yeast Anticancer Drug Screen. Data for the wt1 strain (AID 149);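 note: 0% = growth of vehicle-treated wt1 cultures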; details: S. cerevisiae wt1 strain (SPY 50644) growth inhibition, stronger effect = higher value
Procedure, shortened: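 Growth inhibition read against vehicle controls after compound exposure of the wt1 yeast strain.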

[3] = NCI Yeast Anticancer Drug Screen. Data for the rad50EPP+ strain (AID 151);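 note: 0% = growth of vehicle-treated control cultures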; details: S. cerevisiae rad50 mutant strain, stronger effect = higher value
Procedure, shortened: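 Exposing the rad50EPP+ strain to each compound, growth was compared with vehicle-only cultures to give inhibition.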

[4] = NCI Yeast Anticancer Drug Screen. Data for the mgt1 strain (AID 153); details: S. cerevisiae mgt1 mutant growth inhibition, stronger effect = higher value
Procedure, shortened: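 Genetically defined yeast (mgt1) treated with compound; inhibition of growth expressed against vehicle-treated controls.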

[5] = NCI Yeast Anticancer Drug Screen. Data for the rad50 strain (AID 155);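 note: 0% = growth of vehicle-only cultures of the same strain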; details: S. cerevisiae rad50 strain growth inhibition, stronger effect = higher value
Procedure, shortened: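 Readout: growth inhibition relative to vehicle-treated cultures. Compound exposure was carried out in a genetically defined yeast strain deficient in DNA damage repair.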

[6] = NCI Yeast Anticancer Drug Screen. Data for the mec2-1 strain (AID 157); details: S. cerevisiae mec2-1 strain, stronger effect = higher value
Procedure, shortened: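 Readout is yeast growth inhibition, normalised to vehicle-treated controls, in the mec2-1 strain exposed to compound.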

[7] = NCI Yeast Anticancer Drug Screen. Data for the rad14 strain (AID 159);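 note: 0% = growth of vehicle-treated control cultures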; details: S. cerevisiae rad14 strain growth inhibition, stronger effect = higher value
Procedure, shortened: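 Growth inhibition vs vehicle controls; genetically altered yeast strain (DNA damage repair defect) treated with test compounds.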

[8] = NCI Yeast Anticancer Drug Screen. Data for the sgs1 mgt1 strain (AID 161);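 note: 0% = growth of cultures given vehicle only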; details: S. cerevisiae sgs1 mgt1 strain, stronger effect = higher value
Procedure, shortened: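 This yeast growth screen uses a strain with defined DNA-repair lesions; compound-treated growth is compared with vehicle-treated growth.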

[9] = NCI Yeast Anticancer Drug Screen. Data for the cln2 rad14 strain (AID 165);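 note: 0% = growth equal to vehicle treated cultures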; details: S. cerevisiae cln2 rad14 strain, stronger effect = higher value
Procedure, shortened: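 Relative to vehicle controls, growth inhibition of compound-treated cln2 rad14 yeast was recorded.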

[10] = NCI Yeast Anticancer Drug Screen. Data for the bub3 strain (AID 167); details: S. cerevisiae bub3 mutant strain, stronger effect = higher value
Procedure, shortened: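 Readout: yeast growth inhibition, expressed relative to vehicle-only wells. The test organism is a mutant strain from a panel with lesions in DNA repair or checkpoint genes.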

[11] = NCI Yeast Anticancer Drug Screen. Data for the wt2 strain (AID 169);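 note: 0% = growth of vehicle-treated yeast cultures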; details: S. cerevisiae wt2 strain growth inhibition, stronger effect = higher value
Procedure, shortened: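 Values express reduction in yeast growth under compound treatment, referenced to vehicle-treated cells.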

[12] = NCI Yeast Anticancer Drug Screen. Data for the mlh1 strain (AID 171);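 note: 0% = growth of vehicle-treated control cultures of the same strain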; details: S. cerevisiae mlh1 strain growth inhibition, stronger effect = higher value
Procedure, shortened: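 Steps: expose the defined-mutant yeast strain to compound; expose a parallel culture to vehicle; measure growth; express compound effect as inhibition relative to the vehicle culture.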

[13] = NCI Yeast Anticancer Drug Screen. Data for the sgs1 strain (AID 173);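 note: 0% = growth of vehicle-only control cultures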; details: S. cerevisiae sgs1 mutant, stronger effect = higher value
Procedure, shortened: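 Treat defined-mutant yeast with compound; measure growth; calculate inhibition relative to vehicle-treated cells.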

[14] = NCI Yeast Anticancer Drug Screen. Data for the mlh1 rad18 strain (AID 175); details: S. cerevisiae mlh1 rad18 strain growth inhibition, stronger effect = higher value
Procedure, shortened: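 Test agents were incubated with a yeast strain of defined genotype (DNA damage repair defect). Inhibition of growth was derived by comparison with vehicle-exposed cultures.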

[15] = NCI Yeast Anticancer Drug Screen. Data for the rad18 strain (AID 177); details: S. cerevisiae rad18 mutant growth inhibition, stronger effect = higher value
Procedure, shortened: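 A genetically defined yeast mutant impaired in DNA damage repair was treated with test compounds, then its growth was measured against cultures receiving vehicle alone.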

[16] = at 5.0 µM (retest, dose inferred, filed as 0.5)
[17] = at 50.0 µM (retest, dose inferred, filed as 5.0)

## CC[C@@]1(O)C(=O)OCc2c1cc1n(c2=O)Cc2cc3c(CN(C)C)c(O)ccc3nc2-1
[1]; at 1.2 µM
  growth inhibition: 5%
[1]; at 3.7 µM
  growth inhibition: 13%
[1]; at 11.0 µM
  growth inhibition: 41%
[1]; at 33.0 µM
  growth inhibition: 68%
[1]; at 100.0 µM
  growth inhibition: 87% (active)
[2]; at 1.2 µM
  growth inhibition: -1%
[2]; at 3.7 µM
  growth inhibition: -1%
[2]; at 11.0 µM
  growth inhibition: -2%
[2]; at 33.0 µM
  growth inhibition: -2%
[2]; at 100.0 µM
  growth inhibition: -6%
[3]; at 1.2 µM
  growth inhibition: 30%
[3]; at 3.7 µM
  growth inhibition: 29%
[3]; at 11.0 µM
  growth inhibition: 22%
[3]; at 33.0 µM
  growth inhibition: 23%
[3]; at 100.0 µM
  growth inhibition: 30%
[4]; at 1.2 µM
  growth inhibition: 11%
[4]; at 3.7 µM
  growth inhibition: 2%
[4]; at 11.0 µM
  growth inhibition: 3%
[4]; at 33.0 µM
  growth inhibition: 11%
[4]; at 100.0 µM
  growth inhibition: 18%
[5]; at 1.2 µM
  growth inhibition: 6%
[5]; at 3.7 µM
  growth inhibition: 18%
[5]; [16]
  growth inhibition: 21%
[5]; at 11.0 µM
  growth inhibition: 40%
[5]; at 33.0 µM
  growth inhibition: 79% (active)
[5]; [17]
  growth inhibition: 85% (active)
[5]; at 50.0 µM
  growth inhibition: 80.7% (active)
[5]; at 100.0 µM
  growth inhibition: 92% (active)
[6]; at 1.2 µM
  growth inhibition: -2%
[6]; at 3.7 µM
  growth inhibition: -2%
[6]; [16]
  growth inhibition: -3%
[6]; at 11.0 µM
  growth inhibition: -1%
[6]; at 33.0 µM
  growth inhibition: 2%
[6]; [17]
  growth inhibition: -1%
[6]; at 50.0 µM
  growth inhibition: 12.4%
[6]; at 100.0 µM
  growth inhibition: 10%
[7]; at 1.2 µM
  growth inhibition: -1%
[7]; at 3.7 µM
  growth inhibition: -4%
[7]; at 11.0 µM
  growth inhibition: -2%
[7]; at 33.0 µM
  growth inhibition: -6%
[7]; at 100.0 µM
  growth inhibition: -4%
[8]; [16]
  growth inhibition: -3%
[8]; [17]
  growth inhibition: -3%
[8]; at 50.0 µM
  growth inhibition: 4.5%
[9]; [16]
  growth inhibition: -3%
[9]; [17]
  growth inhibition: -12%
[9]; at 50.0 µM
  growth inhibition: -5.5%
[10]; at 1.2 µM
  growth inhibition: 0%
[10]; at 3.7 µM
  growth inhibition: -1%
[10]; [16]
  growth inhibition: -3%
[10]; at 11.0 µM
  growth inhibition: -3%
[10]; at 33.0 µM
  growth inhibition: -14%
[10]; [17]
  growth inhibition: -10%
[10]; at 50.0 µM
  growth inhibition: -14.6%
[10]; at 100.0 µM
  growth inhibition: -11%
[11]; at 1.2 µM
  growth inhibition: -1%
[11]; at 3.7 µM
  growth inhibition: 7%
[11]; at 11.0 µM
  growth inhibition: -3%
[11]; at 33.0 µM
  growth inhibition: -2%
[11]; at 100.0 µM
  growth inhibition: -12%
[12]; at 1.2 µM
  growth inhibition: 0%
[12]; at 3.7 µM
  growth inhibition: -4%
[12]; at 11.0 µM
  growth inhibition: -3%
[12]; at 33.0 µM
  growth inhibition: 0%
[12]; at 100.0 µM
  growth inhibition: 0%
[13]; at 1.2 µM
  growth inhibition: -3%
[13]; at 3.7 µM
  growth inhibition: 0%
[13]; at 11.0 µM
  growth inhibition: 0%
[13]; at 33.0 µM
  growth inhibition: 6%
[13]; at 100.0 µM
  growth inhibition: 5%
[14]; [16]
  growth inhibition: 0%
[14]; [17]
  growth inhibition: 3%
[14]; at 50.0 µM
  growth inhibition: 12.2%
[15]; at 1.2 µM
  growth inhibition: 28%
[15]; at 3.7 µM
  growth inhibition: 23%
[15]; at 11.0 µM
  growth inhibition: 28%
[15]; at 33.0 µM
  growth inhibition: 16%
[15]; at 100.0 µM
  growth inhibition: 9%
